Bioassay records from PubChem.
Compounds with a hit are over-represented: about 7.4% of the library has one in this group of screens.
SNCA expr inhib = Primary qHTS assay for inhibitors of alpha-synuclein gene (SNCA) expression; HEK-293 SNCA-luciferase knock-in, luminescence, 24 h; Potency, µM (doses to about 57.2 µM), inactives show at the top dose activity change, negative = inhibition, most hits filed as inhibitors; 0.17% of 140,000 active;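 also: plate controls were DMSO cells for no effect and cell-free wells for full effect; nearly all actives have a fitted effect of over 45% in size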
Luciferase inh = Firefly luciferase inhibition profiling of diverse chemical library using quantitative high-throughput screening | Luciferin 4-monooxygenase (Photinus pyralis), P08659 | 2.5% of 76,000 active | purified P. pyralis luciferase, luminescence, biochemical | AID 1347043, 2019 | Potency, µM (highest dose often 115 µM), usual class: inhibitors; also: nearly all actives have a fitted effect of over 65% in size
Target sequence (P08659 whole entry, looked up): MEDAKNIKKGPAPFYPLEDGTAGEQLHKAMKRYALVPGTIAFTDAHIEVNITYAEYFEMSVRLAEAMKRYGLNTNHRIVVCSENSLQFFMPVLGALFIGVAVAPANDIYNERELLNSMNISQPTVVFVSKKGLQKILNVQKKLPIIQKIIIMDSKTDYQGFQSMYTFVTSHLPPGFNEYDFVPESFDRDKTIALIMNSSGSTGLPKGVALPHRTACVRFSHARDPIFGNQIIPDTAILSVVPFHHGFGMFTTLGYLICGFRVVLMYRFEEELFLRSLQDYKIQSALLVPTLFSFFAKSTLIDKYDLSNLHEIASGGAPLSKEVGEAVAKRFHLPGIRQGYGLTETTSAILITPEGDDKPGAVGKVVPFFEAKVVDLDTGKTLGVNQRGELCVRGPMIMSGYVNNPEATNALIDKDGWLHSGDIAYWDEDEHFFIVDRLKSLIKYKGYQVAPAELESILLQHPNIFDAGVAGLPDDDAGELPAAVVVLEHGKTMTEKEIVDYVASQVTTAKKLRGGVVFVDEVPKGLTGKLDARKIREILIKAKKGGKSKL
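Purified P. pyralis luciferase (10nM final) in 50mM Tris acetate pH 7.5, 10mM Mg acetate, 0.01% Tween-20, 0.05% BSA with 10uM D-luciferin and 10uM ATP. Compounds titrated qHTS. Luminescence imaged on CCD.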
NPR1 antag = Natriuretic polypeptide receptor (hNpr1) antagonism - Primary qHTS | 1.6% of 76,000 active | Atrial natriuretic peptide receptor 1 (Homo sapiens), P16066 | HEK293 hNpr1 GloSensor cGMP, ANP-stimulated luminescence | AID 1347048, 2019 | Potency, µM (top dose mostly 46.3 µM), for inactives: at the top dose activity change, negative = inhibition, most hits filed as inhibitors; calls by dose curve; also: nearly all actives have a fitted effect of over 60% in size
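HEK293 cells stably expressing human Npr1 and cGMP GloSensor pGS-40F, loaded 2 h with 2% GloSensor reagent, given compound 30 min at room temperature. Luminescence read before and 20 min after 0.1 nM hNppA.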
HEK293 tox = Cytotoxic Profiling in HEK 293 Cell Line of Diverse Libraries Using Quantitative High-Throughput Screening | HEK 293 viability, ATP luminescence (CellTiter-Glo), 48-72 h | Potency, µM (doses to about 115 µM), without a hit: top-dose activity change, negative = cytotoxicity, usual class: inhibitors | 6.6% of 94,000 active | AID 1345083, 2018; also: nearly all actives have a fitted effect of over 60% in size
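Pintool-delivered compounds were incubated with HEK 293 cells (250 cells/well) at 37 degree Celsius for 48 or 72 hr. ATP-dependent luminescence (CellTiter-Glo) then reported remaining viable cells.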
HEK293 viab = GF-AFC viability counterscreen for inhibitors of alpha-synuclein gene (SNCA) expression; HEK-293-SNCA-luc viability, GF-AFC fluorescence, 24 h; Potency, µM (series often up to 57.1 µM), for inactives: at the top dose activity change, negative = cytotoxicity, most hits filed as cytotoxic; 0.12% of 150,000 active; AID 1671193, 2021;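 also: 0% = DMSO-treated cells and -100% = medium-only wells without cells; nearly all actives have a fitted effect of over 30% in size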
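HEK-293-SNCA-luc cells (1500/well) plated 24 h, then exposed 24 h to a dilution series; GF-AFC added 30 min at 37C, fluorescence 405/540 nm; normalised to medium-only and DMSO wells, Hill fit.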
NIH3T3 tox = Cytotoxic Profiling in NIH 3T3 Cell Line of Diverse Libraries Using Quantitative High-Throughput Screening; NIH 3T3 viability, CellTiter-Glo ATP luminescence, 48-72 h; Potency, µM (series often up to 96.7 µM), without a hit: top-dose activity change, negative = cytotoxicity, usual class: inhibitors; 4.3% of 94,000 active; AID 1345082, 2018; also: nearly all actives have a fitted effect of over 55% in size
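Viability of NIH 3T3 cells after 48 or 72 hr compound treatment at 37 °C was assessed by CellTiter-Glo, with luminescence imaged following a 10 min room-temperature step.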
* marks the source's active call; other numbers are inactive results; i = inactive; u = inconclusive; x = no result given; [ ] = remark or other dose. Unless noted, calls follow the shape of the dose curve; as a rule, active = well fitted curve in the direction sought with a large enough effect; inconclusive = small, poorly fitted or top-dose-only effect, or another doubt; inactive = no such curve, though single readings can be large; an effect the other way counts as inactive or inconclusive. Unless noted, % is scaled to controls: 0 for no effect and ±100 for the full control effect; potency is read from the fitted curve at half-maximal effect.

SMILES	SNCA expr inhib	Luciferase inh	NPR1 antag	HEK293 tox	HEK293 viab	NIH3T3 tox
c1ccc(CCN2CCNc3cc(NCCN4CCOCC4)ncc3C2)cc1	0.4%[87.6 µM]	i	0.4%[70.6 µM]	u	u	u
COc1ccc(-c2nc(C(C)C)nc3c2CCN(C(=O)c2ccc(C(F)(F)F)cc2)CC3)cc1	-2.3%	i	-15.5%	31.6µM*	-17.1%	28.2µM*
O=C(c1cccc(Cl)c1)N1CCc2nc(-c3ccccc3)nc(-c3ccc(Cl)cc3)c2C1	u	i	-11.3%	28.2µM*	-15.5%	u
COc1ccc(-c2ccccc2C(=O)N2CCC(NC(=O)c3ccc(F)cc3)CC2)nn1	x	x	x	i	x	-10.0%
O=C(Cc1cccc(F)c1)N1CCC(OCCOc2cccnc2)CC1	-4.7%	x	x	-29.2%	-1.3%	-22.7%
COc1ccc(CC(=O)NCc2cc(C)cc3c(C)c(C)[nH]c23)c(OC)c1	29.9%	i	-21.3%	u	u	u
CNC(=O)[C@H]1C[C@]2(CCCCN(CCO)C2=O)N(C(=O)CC(C)(C)C)[C@H]1c1ccccc1	x	x	x	-7.7%	x	u
COCCNC(=O)c1cc(-c2cccnc2)nc2c1cnn2C	-3.5%[87.6 µM]	x	x	-32.7%[172 µM]	4.6%[87.6 µM]	u
COc1ccccc1-c1nc(N2CCOCC2)cc2c1CN(Cc1cnn(C)c1)C2=O	4.3%[87.6 µM]	i	2.3%[70.6 µM]	-11.9%[172 µM]	1.8%[87.6 µM]	25.1µM*
CCc1ccc(CNC(=O)C2CCN(C(=O)c3nnn4c3COC(c3ccc(C)cc3)C4)CC2)cc1 (stereo unspecified)	80.1%	39.8µM*	-12.8%	-15.9%	-1.5%	-11.6%
Cc1ccc(CN2CCc3ncc(C(=O)NCCOc4ccccc4)n3CC2)o1	u	i	-9.5%[70.6 µM]	50.1µM*	-22.2%[87.6 µM]	35.5µM*
CN(CC[C@H]1CN(C(=O)c2cccs2)CC[C@H]1CC(=O)O)c1ccccc1	-29.2%[87.6 µM]	i	4.9%[70.6 µM]	i	1.8%[87.6 µM]	-0.4%[174 µM]
Cc1ccccc1C(=O)N1CCC(C(=O)N2CCC(N3CCOCC3=O)CC2)CC1	-4.5%	x	x	3.3%	5.2%	4.1%
COc1cccc(-c2ccc(C(=O)N3CCC(N[S+](=O)([O-])c4cccs4)CC3)cc2)c1	2.6%	x	x	17.8µM*	-12.1%[12.5 µM]	15.8µM*
O=C(NCc1cccs1)c1ccc2nnc(-c3ccc(Cl)cc3)n2c1	-0.2%	x	x	u	0.2%	u
COC(=O)[C@@H]1Cc2c([nH]c3ccccc23)[C@H]2C[C@@H](NCCN(C)C)C[C@@H](c3ccc(F)cc3)N21	-9.8%	i	-0.2%	20µM*	-16.6%	14.1µM*
O=C1NCCCCCN(Cc2cn[nH]c2-c2cccs2)[C@H]2CCC[C@@H]12	-1.6%	i	1.4%	-9.0%	0.3%	-29.0%
Cc1ccc(Nc2ccnc(N3CCCC3C(=O)NCCCc3ccccc3)n2)cc1 (stereo unspecified)	u	x	x	39.8µM*	-5.7%[12.5 µM]	u
c1ccc(-c2ccnc(NCC3OCCc4ccccc43)n2)nc1 (stereo unspecified)	28.5%	44.7µM*	-10.7%	39.8µM*	-1.3%	u
O=c1c2nc(-c3cccc(O)c3)ccc2ncn1C1CC1	34.4%[87.6 µM]	u	1.3%[70.6 µM]	-28.5%[230 µM]	5.4%[87.6 µM]	63.1µM*
CC1=C[C@@H](CNCc2ccccc2O)[C@H](C(C)C)C[C@H]1Cc1nc2c(C)cccc2[nH]1	u	i	u	u	u	u
Cc1nc2n(c1C(=O)NCC1CC1)CCC(Nc1ccc(F)cc1)C2 (stereo unspecified)	-10.1%[87.6 µM]	i	-1.7%[70.6 µM]	u	-3.7%[87.6 µM]	-19.0%[138 µM]
